The campaign covered roughly 13,000 compounds. About 3,200 (25%) showed an effect of 50% or more. The list shows a part of the results.

As usually defined, the % Inhibition is the drop in the measured response relative to a control, in per cent.

The subject of the assay is P. falciparum stage V gametocytes. More on the design: BacTiter-Glo ATP luminescence viability of purified stage V gametocytes in 384-well plates, per cent inhibition versus DMSO. Particulars: 48 h, 5 µM; inhibitor.
Take `CCCCCCNC(=O)C1Cc2c([nH]c3cc(Cl)ccc23)C2(CCN(CCC)CC2)N1` (centres unmarked) [TCMDC-141297]: the “% Inhibition” value is given as -77.49%.

In the case of `CCOC(=O)C1=C(C)NC2=C(C(=O)CC(C)(C)C2)C1c1ccc(Br)cc1` (centres unmarked) [TCMDC-124142], the “% Inhibition” value is listed as 9.854%.

`CCCN(Cc1nnc(-c2cccs2)o1)C(=O)C1COc2ccccc2O1` (centres unmarked) [TCMDC-125333]: the “% Inhibition” value was 18.28%.

As for `CC(C)N(Cc1ccccc1)C(=O)CN1C(=O)COc2ccc(S(=O)(=O)N3CCCCCC3)cc21` [TCMDC-124755], the “% Inhibition” value is reported as -21.1%.

As to `CN(C)C(CNc1ncnc2cc(Cl)ccc12)Cc1ccccc1` (stereo not drawn) [TCMDC-124600], the “% Inhibition” value is listed as -0.01557%.

Take `Cc1cccc2[nH]c(-c3cccc(-c4ccc(NC(=O)CN5CCOCC5)cc4)c3)nc12` [TCMDC-136970]: the “% Inhibition” value is -20.19%.

`Cc1nn(-c2ccc(Cl)cc2)c2[nH]c(CN3CCN(c4cccc(Cl)c4)CC3)cc(=O)c12` [TCMDC-124869]: the “% Inhibition” value is 23.11%.

On to `N#Cc1ccc(-c2ccc(C(=O)NCCCCN3CCC(c4cn(CCO)c5ccccc45)CC3)cc2)cc1` [TCMDC-138836], for which the “% Inhibition” value was determined as -28.51%.

For `CCc1ccc(CN2CCCCC(NC(=O)c3cc(-c4ccccc4F)cs3)C2)cc1` (centres unmarked) [TCMDC-134461], the “% Inhibition” value was -44.42%.

Consider `Cn1cc(C(=O)Nc2cccc(-c3cccc(-c4nc5ccc(F)cc5[nH]4)c3)c2)n(C)c1=O` [TCMDC-137136], for which the “% Inhibition” value is listed as -0.01557%.

For `CSc1cccc(NC(=O)Nc2ccc(I)c(OCCN(C)C)c2)c1` [TCMDC-139123], the “% Inhibition” value is on record as 6.817%.

On to `CCN(CCCN1CCCCC1)c1nc(C)cc(Nc2ccc(Cl)cc2)n1` [TCMDC-137045], for which the “% Inhibition” value is listed as 21.21%.

For the compound `O=C(/C=C/c1ccc(Cl)c(Cl)c1)NC1CCC(CN2CCC(c3c[nH]c4cc(O)ccc34)CC2)CC1` (centres unmarked) [TCMDC-139642], the “% Inhibition” value turned out to be 41.76%.

Regarding `Nc1nc(N)c2c(n1)CCc1cc(Br)ccc1-2` [TCMDC-125525], the “% Inhibition” value is listed as 4.608%.

Consider `CCc1ccc(Cc2cnc3nc(N)nc(N)c3c2C)cc1CC` [TCMDC-138054], for which the “% Inhibition” value turned out to be 77.27%.

Consider `c1cc(CNC2Cc3ccc(-c4cccs4)cc3C2)cc(-n2ccnc2)c1` (stereo not drawn) [TCMDC-134830], for which the “% Inhibition” value was determined as -2.028%.

With `Cc1ccc(-c2noc(COc3ccccc3C(=O)NC3CCCC3)n2)cc1` [TCMDC-124748], the “% Inhibition” value is listed as 47.39%.

For `C=CCn1c(Sc2ccc(C#N)c([N+](=O)[O-])c2)nnc1-c1cccc(Cl)c1` [TCMDC-135595], the “% Inhibition” value was found to be 80.55%.

In the case of `COc1cc(Cc2cnc(N)nc2N)ccc1OCc1csc(-c2ccc(Cl)cc2)n1` [TCMDC-138680], the “% Inhibition” value was 16.88%.

As for `CCCCN(CCCC)CCNC(=O)c1cc(OC(F)(F)F)ccc1O` [TCMDC-141130], the “% Inhibition” value is given as -10.84%.

Take `CC(Sc1nc2sccc2c(=O)n1C)C(=O)Nc1ccc2c(c1)OCO2` (centres unmarked) [TCMDC-125026]: the “% Inhibition” value amounted to 100.7%.

As to `Cc1cnc(C(=O)Nc2cccc(-c3ccc(-c4nc5ccc(F)cc5[nH]4)cc3)c2)cn1` [TCMDC-137029], the “% Inhibition” value is 23.15%.

Take `Clc1cccc(Cl)c1CCNCC1CCN(CC2CCCCC2)CC1` [TCMDC-141346]: the “% Inhibition” value was -12.07%.

As to `CCc1c(C)nc(-n2nc(C)cc2NC(=O)C(CC)c2ccccc2)[nH]c1=O` (centres unmarked) [TCMDC-124935], the “% Inhibition” value amounted to 27.05%.

Consider `CCCCN(Cc1cnccc1-c1ccc(Br)cc1)c1ccc(C(O)(C(F)(F)F)C(F)(F)F)cc1` [TCMDC-135242], for which the “% Inhibition” value is 23.71%.

As to `CC(=Nc1ccc(Cl)c(Cl)c1)N(C)C` [TCMDC-137438], the “% Inhibition” value came out at -6.563%.

Take `COc1c(CCNCCCCNCCc2cc(Cl)c3ccccc3c2OC)cc(Cl)c2ccccc12` [TCMDC-137869]: the “% Inhibition” value worked out at 105.2%.

Consider `O=C(Nc1ccc2c(c1)OCO2)NC1CCN(c2ccnc(Nc3ccc(F)cc3)n2)C1` (centres unmarked) [TCMDC-133605], for which the “% Inhibition” value was -89.44%.

As for `CCc1nc(N)nc(N)c1-c1ccc2c(c1)CCCC2` [TCMDC-137366], the “% Inhibition” value was found to be 1.403%.

Regarding `CC(C)(CNC(=O)[C@@H]1CCCN(CCOc2ccc(F)c(F)c2)C1)c1nc(-c2ccc(Cl)c(O)c2)c(-c2ccncc2)[nH]1` [TCMDC-141137], the “% Inhibition” value amounted to 11.15%.

Turning to `CC(Sc1n[nH]c(-c2ccccc2Br)n1)C(=O)Nc1ccc(F)cc1` (stereo not drawn) [TCMDC-125115], the “% Inhibition” value was -62.46%.

For `CCCC(CCC)n1ccc2c3c(N)nc(N)nc3ccc21` [TCMDC-137949], the “% Inhibition” value came to 60.59%.

Consider `Cc1cc(N[C@@H](CC(C)C)C(=O)NC2CCCC2)nc(NCCc2ccc(F)cc2)n1` [TCMDC-134791], for which the “% Inhibition” value turned out to be 99.38%.

With `O=C(NCCc1ccccc1)N(Cc1ccccc1-c1cccc(CNC2CCCC2)c1)C1CCN(Cc2ccccc2)CC1` [TCMDC-140612], the “% Inhibition” value amounted to 64.34%.

Turning to `O=C(/C=C/c1ccc(Cl)c(Cl)c1)N1CCC(CN2CCC(c3c(Br)[nH]c4ccccc34)CC2)CC1` [TCMDC-140652], the “% Inhibition” value came out at -44.15%.

In the case of `CC(C)C[C@H](Nc1ccnc(NCC2CCCCC2)n1)C(=O)NCCc1ccccc1` [TCMDC-134713], the “% Inhibition” value is -30.95%.

As to `CC(C)(C)Oc1ccc(C[C@@H]2NC3(C(=O)N(Cc4ccc(Cl)c(Cl)c4)c4ccccc43)C3C(=O)N(c4ccc(Br)cc4)C(=O)C32)cc1` (stereo partly drawn) [TCMDC-139775], the “% Inhibition” value was -22.32%.

As to `Nc1nc(N)c2c(ccc3c2ccn3Cc2cccc(F)c2)n1` [TCMDC-137810], the “% Inhibition” value amounted to 101.3%.

Take `Cc1ccccc1C1CCN(c2ncc(C(=O)NC3CC3)cc2Cl)CC1` [TCMDC-134609]: the “% Inhibition” value was determined as 14.1%.

With `COc1ccc(/C=C/C(=O)NCCCCCN2CCC(c3c[nH]c4ccccc34)CC2)cc1O` [TCMDC-139754], the “% Inhibition” value is -52.52%.

In the case of `CCn1c2c(c(=N)c3ccccc31)CCC2` [TCMDC-125756], the “% Inhibition” value came out at -4.824%.

Consider `COc1c(CNCCCCCCNCc2c(OC)c(OC)c3ccccc3c2OC)c(OC)c2ccccc2c1OC` [TCMDC-137837], for which the “% Inhibition” value came out at 111.1%.

Turning to `CC(=NNC(=S)NCCc1ccccc1)c1ccccn1` [TCMDC-124270], the “% Inhibition” value stood at 79.29%.

With `COc1ccc(-c2cccc(NC(=O)c3ccc(F)cc3)c2)cc1CN1CCCN(C)CC1` [TCMDC-132607], the “% Inhibition” value worked out at 5.891%.

Turning to `CC1(C)N=C(N)NC(NOCc2ccc(Cl)c(Cl)c2)=N1` [TCMDC-131606], the “% Inhibition” value is on record as -8.519%.

For the compound `O=C(Nc1cccc(CN2CCCN(Cc3ccc(O)cc3)CC2)c1)c1cc2ccccc2o1` [TCMDC-141859], the “% Inhibition” value is 49.98%.

Turning to `COc1ccc(NC(=O)Nc2cccc(-c3ccncc3)c2)cc1N1CCN(C)CC1` [TCMDC-139111], the “% Inhibition” value is recorded as 12.5%.

As to `O=C(Nc1ccccc1Br)N[C@@H]1CCN(c2ccnc3ccccc23)C1` [TCMDC-141572], the “% Inhibition” value stood at 52.9%.

Take `C=CCc1cc(Cc2cnc(N)nc2N)cc(CCC)c1O` [TCMDC-138048]: the “% Inhibition” value is listed as -56.02%.

Consider `Cn1nccc1C(=O)NCCNCc1cccc(-c2ccc(-c3nc4ccccc4[nH]3)cc2)c1.O=C(O)C(F)(F)F` [TCMDC-133019], for which the “% Inhibition” value is reported as -30.97%.

As to `CC[C@H](C)CNC(=O)c1cncc(-c2ccc(CNCCOc3ccccc3)cc2)c1` [TCMDC-134239], the “% Inhibition” value is recorded as -0.3321%.

Regarding `O=C(Nc1ccc(F)c(Cl)c1)c1cc([N+](=O)[O-])cc2cn[nH]c12` [TCMDC-123694], the “% Inhibition” value is on record as -9.121%.

Take `COC(=O)c1ccc(CC(C)NCC(O)c2cccc(C(F)(F)F)c2)c(OC)c1` (centres unmarked) [TCMDC-131469]: the “% Inhibition” value was 14.6%.

Take `COc1cc2ccccc2c(CON2C(N)=NC(N)=NC2(C)C)c1OC` [TCMDC-131792]: the “% Inhibition” value is given as 17.71%.

Consider `C[C@@H]([C@@H](CCCCc1ccccc1)C(=O)N[C@H](C(=O)Nc1cccnc1)C(C)(C)C)N(O)C=O` [TCMDC-138380], for which the “% Inhibition” value is -15.27%.

On to `CC(=O)c1sc(NC(=O)Nc2ccc(C)cc2C)nc1C` [TCMDC-124895], for which the “% Inhibition” value was -9.928%.

Take `O=C(Nc1ccc2oc(-c3ccc(Cl)cc3Cl)nc2c1)c1ccc([N+](=O)[O-])o1` [TCMDC-123753]: the “% Inhibition” value turned out to be 49.41%.

On to `CCc1ccc(NC(=O)c2ccc(CN3CCCN(Cc4cccc(C)c4)CC3)cc2)cc1` [TCMDC-136440], for which the “% Inhibition” value is recorded as -10.99%.

With `Cc1ccc(O)cc1Nc1ccnc2cc(-c3csc(CN4CCN(C)CC4)n3)ccc12` [TCMDC-138459], the “% Inhibition” value came to 29.46%.

For the compound `N#Cc1ccc(-n2cc(C(=O)Nc3ccc4c(c3)CCN(C3CCC3)CC4)c(C(F)(F)F)n2)cc1` [TCMDC-136080], the “% Inhibition” value is 23.35%.

Turning to `CC(=O)N(C)c1cccc(C(=O)Nc2cccc(-c3ccc(-c4nc5ccc(C(F)(F)F)cc5[nH]4)cc3)c2)c1` [TCMDC-137073], the “% Inhibition” value came out at 81.14%.

As for `Nc1nonc1-c1nc2c(-c3cccc(Cl)c3)nccc2n1CCCNC(=O)Cc1ccc(Cl)cc1` [TCMDC-135207], the “% Inhibition” value is given as 32.87%.

`CCOc1cc(C)ccc1C1CCN(CCN2CCC(CNC(=O)c3ccc(-c4ccc(C(F)(F)F)cc4)cc3)CC2)CC1` [TCMDC-138805]: the “% Inhibition” value stood at 96.77%.

In the case of `Cc1ccc(-n2ncc(C(=O)Nc3cc(Cl)cc(Cl)c3)c2C2CCNCC2)cc1C` [TCMDC-124409], the “% Inhibition” value was 57.45%.

With `Cc1[nH]cnc1-c1cccc(NC(=O)c2cc3ccccc3s2)c1` [TCMDC-140418], the “% Inhibition” value is listed as -4.001%.

(Values after PMC4552634, “A New Set of Chemical Starting Points with Plasmodium falciparum Transmission-Blocking Potential for Antimalarial Drug Discovery” (PLoS ONE, 2015).)
